Screens (PubChem BioAssay)
Sampled rows, rich in hits. Any-hit rate of the full collection: about 9.5%.
Pf growth 96h – inhibits malaria parasite growth, 96 h; P. falciparum luciferase reporter growth, 96 h; Potency, µM (doses to about 28.7 µM), actives largely listed as inhibitors; hit rate 6.9% among 320,000; active = well fitted inhibition curve with a large enough effect; inconclusive = small, poorly fitted or top-dose-only effect, or another doubt; inactive = no such curve, though single readings can be large or run the other way
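P. falciparum expressing integrated firefly luciferase, in erythrocytes at 2% hematocrit, 0.05% parasitemia, incubated with compounds 96 h at 37 C, 5% CO2. Growth inhibition read as loss of luminescence; two-generation exposure targets delayed-death apicoplast inhibitors.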
SARS PLpro yeast – inhibitors of SARS-CoV papain-like protease in yeast; hit rate 0.19% among 330,000; Potency, µM (highest dose often 32.9 µM), actives largely listed as activators; S. cerevisiae expressing SARS-CoV PLpro, growth rescue; AID 485353; also: nearly all actives have a fitted effect of over 55% in size
NS1 function inh – blocks influenza NS1 protein function | Potency, µM (series often up to 46.1 µM) | hit rate 0.4% among 270,000 | AID 2326; also: actives are rising curves; nearly all actives have a fitted effect of over 50% in size
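OD600 was taken as the measure of yeast growth restored by compound in an NS1-expressing S. cerevisiae strain. Cells had been washed out of glucose medium and diluted 1:100 into galactose -URA medium, pH 6.0.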
RE007 growth inh – less growth of the S. pombe RE007 Vpr strain | AID 651644 | hit rate 0.21% among 360,000 | S. pombe RE007 Vpr strain, BacTiter-Glo ATP luminescence, 24 h | Potency, µM (series often up to 92.2 µM), hits mostly inhibitors; active = well fitted falling curve with a large enough effect; inconclusive = small, poorly fitted or top-dose-only effect; inactive = no such curve, though single readings can be large or run the other way; also: nearly all actives have a fitted effect of over 50% in size
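Fission yeast strain RE007, carrying one chromosomally integrated HIV-1 vpr copy, was seeded at OD 0.01 in PMG+AL medium with 23 nL pinned compound. After 24 h at 30 °C and 99% humidity, viability was read by BacTiter-Glo luminescence.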
Pf growth 48h – P. falciparum growth inhibition at 48 hours (one generation) | P. falciparum luciferase growth in erythrocytes, 48 h | Potency, µM (doses to about 28.7 µM), hits mostly inhibitors | hit rate 5.9% among 310,000 | AID 504832; active = well fitted inhibition curve with a large enough effect; inconclusive = small, poorly fitted or top-dose-only effect, or another doubt; inactive = no such curve, though single readings can be large or run the other way
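Cell-based growth assay: transgenic P. falciparum expressing firefly luciferase, cultured in red cells within RPMI 1640 containing 0.5% w/v Albumax, 24 mM bicarbonate and gentamycin. A drop in luciferase activity indicates inhibition.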
A number is an active result; – = inactive; ? = inconclusive; · = no result shown; [ ] = remark or other dose. Unless noted, calls follow the shape of the full dose curve.

SMILES	Pf growth 96h	SARS PLpro yeast	NS1 function inh	RE007 growth inh	Pf growth 48h
COc1ccc2cc(-c3[nH]ncc3CN3CCCC3c3nonc3C)ccc2c1 (stereo not given)	4.65µM	–	–	–	–
COc1ccccc1OCC(=O)N/N=C/C=C/c1ccc([N+](=O)[O-])o1	1.47µM	–	–	–	4.15µM
CCOC(=O)c1c(-c2cccs2)csc1NC(=O)CN1CC(C)OC(C)C1 (stereo not given)	·	–	–	–	?
CCOC(=O)c1c(-c2ccccc2)csc1NC(=O)c1cc2ccccc2oc1=O	13µM	–	–	–	–
O=[N+]([O-])c1ccc(Sc2ncc3ccccn23)nc1	9.28µM	–	–	–	?
CCc1cccc(C)c1NC(=O)c1ccc(CN2CCc3ccccc3C2)cc1	1.5µM	–	–	–	4.7µM
CCOC(=O)c1c(-c2ccc(-c3ccccc3)cc2)csc1NC(=O)c1cccc(N2C(=O)CCC2=O)c1	5.2µM	–	–	–	–
FC(F)(F)c1cccc(NC(=S)NNC(=S)Nc2ccc(Cl)cc2)c1	11.7µM	–	–	·	?
CCCCn1c(SCC(=O)NC(C)CC)nc2ccc(N3CCOCC3)cc2c1=O (stereo not given)	?	–	–	–	?
COCC(=O)NCc1ccc2c(c1)cc(C)n2C	4.7µM	–	–	?	–
CC(C)(C)c1csc(NC(=O)c2cccnc2)n1	15µM	–	–	–	?
Cc1onc(-c2c(F)cccc2Cl)c1C(=O)Nc1nccs1	–	–	·	–	–
CC(C)(C)c1ccc(S(=O)(=O)NC(=O)C2(C)CCN2C(=O)C2(c3ccccc3)CC2)cc1 (stereo not given)	·	·	·	–[18.4 µM]	·
O=C(OCCN1CCCCC1)c1cccc(F)c1	5.9µM	–	–	–	–
Cc1sc2nc(CN3CCCC3)nc(N3CCN(S(=O)(=O)c4cccc(F)c4)CC3)c2c1C	9.28µM	–	·	–	8.28µM
C=CCNC(=S)Nc1cccc(NC(=S)NCC=C)c1	?	–	–	–	13µM
COc1ccc2c(c1)C1(Nc3ccccc3-c3nc4ccccc4n31)C(=O)N2C (stereo not given)	–	–	–	–	6.6µM
COc1ccc(N2C(C(C)=O)=NN(c3ccccc3)C2c2cccs2)cc1 (stereo not given)	12µM	?	–	·	·
CN1C(C)(C)CC(O)(C(=O)O)CC1(C)C	·	·	·	–	·
CC(C)(C)NCC(O)c1cc(Cl)c(N)c(C(F)(F)F)c1 (stereo not given)	8.49µM	·	·	·	13.5µM
Cc1ccnc(N=O)c1	·	–	·	–	·
O=C(CSc1nc2ccsc2c(=O)n1CC1CCC(C(=O)O)CC1)NCCc1ccc(Cl)cc1 (stereo not given)	7.38µM	–	–	–	?
Nc1nonc1-n1nnc(C(=O)N/N=C/c2cccnc2)c1-c1ccccc1	11.7µM	–	–	–	?
O=C(O)CN(C1CCCCC1)S(=O)(=O)c1ccc(F)cc1	–	–	·	–	–
COc1cc(NC(=O)c2ccco2)c(C(=O)OCC(=O)c2c[nH]c3ccccc23)cc1OC	2.33µM	–	?	–	4.15µM
SMILES	Pf growth 96h	SARS PLpro yeast	NS1 function inh	RE007 growth inh	Pf growth 48h
CCCCc1ccc(NS(=O)(=O)N(C)C)cc1	10µM	–	–	–	–
Cc1cccc(Nc2nc(N)c([N+](=O)[O-])c(N3CCCC(C)C3)n2)c1 (stereo not given)	?	–	–	–	12µM
CC(C)OC(=O)Nc1ccc2nc(-c3cscn3)[nH]c2c1	–	·	·	·	–
O=C(OCc1ccccc1F)c1cc(S(=O)(=O)N2CCCCC2)ccc1N1CCOCC1	·	·	·	–	·
Clc1ccc(CCNc2ncnc3c2nnn3Cc2ccccc2)cc1	?	–	–	–	–
O=C(Cc1ccccc1)NCC1CCCO1 (stereo not given)	–	–	–	–	·
CC(C)c1ccc(N(CC(=O)NC2CCCC2)C(=O)CCC(=O)Nc2nccs2)cc1	?	–	–	–	?
Cc1onc(-c2c(F)cccc2Cl)c1C(=O)Nc1nnc(C(F)(F)F)s1	10µM	–	–	–	–
O=C(O)c1ccccc1C(=O)Nc1ccc(Br)c(C(F)(F)F)c1	–	–	–	–	–
